From PubChem BioAssay (NCATS)
Records with an inconclusive call do not appear. The source made the active and inactive calls. Unless noted, calls follow the shape of the dose curve; as a rule, active = well fitted curve in the direction sought with a large enough effect; inconclusive = small, poorly fitted or top-dose-only effect, or another doubt; inactive = no such curve, though single readings can be large; an effect the other way counts as inactive or inconclusive.

Experiments:
[1] = target: Lysosomal acid glucosylceramidase (Homo sapiens) (UniProt P04062); test: Glucocerebrosidase-p2 (AID 348; in the data active = potency below about 10 µM; also: potency is read from the fitted curve at half-maximal effect); settings: purified GBA, blue fluorogenic substrate, 40 min
Method in brief: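 Normal human glucocerebrosidase (0.2 nM) with blue fluorogenic substrate (80 uM final) in citrate/phosphate pH 5.9 with 10mM sodium taurocholate, 0.01% tween-20; 40 min RT, NaOH/glycine stop; fluorescence Ex 365/Em 440; AC50 from a titration from 0.6 nM upwards.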

[2] = target: Cytochrome P450 1A2 (Homo sapiens) (UniProt P05177); test: p450-cyp1a2 (AID 410; calls by dose curve; also: potency is read from the fitted curve at half-maximal effect;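 as to activity change, negative = inhibition: -100% = full effect of reference inhibitor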); settings: recombinant CYP1A2, luciferin-ME demethylation, luminescence; series mostly up to 57 µM
Method in brief: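 Luminescent demethylation readout: Luciferin-ME (100uM, equal to Km) turned over by 20nM CYP1A2 for 60 min at room temperature after NADPH regeneration addition, following 10 min compound preincubation. Normalization used 57 uM furafylline as full inhibition.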

[3] = NFAT Signaling Pathway (AID 444; active = well fitted curve in either direction with a large enough effect, not every such curve was filed as active;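 also: carbachol stimulus at about its EC50 of 1 µM final; % is scaled to controls: 0 for no effect and ±100 for the full control effect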); settings: Jurkat NFAT-bla M1, carbachol, beta-lactamase ratio, 5 h; at 7.69 µM (top of the series) unless noted
Method in brief: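 Jurkat cells carrying an NFAT-driven β-lactamase reporter and co-transfected muscarinic M1 receptor were treated with compound plus carbachol (1 uM final, an EC50 level) for 5 h at 37 °C. CCF4 loading followed for 1 h at RT; 460/530 nm ratio gave %activity.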

[4] = Stat Signaling Pathway (AID 446; active = well fitted curve in either direction with a large enough effect, not every such curve was filed as active;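 also: ME-180 cervical cancer cells given 40 pM IL-6 alongside compound; SIE-controlled beta-lactamase reporter measured as 460/530 nm FRET emission ratio; % is scaled to controls: 0 for no effect and ±100 for the full control effect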); settings: ME-180 SIE beta-lactamase reporter, IL-6 stimulated, 5 h; at 7.69 µM (top of the series) unless noted
Method in brief: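 Normalization used AC90 stimulation (300 pM IL-6) and AC90 inhibition (125 nM pan-JAK inhibitor at 40 pM IL-6). The underlying signal is SIE-driven beta-lactamase in ME-180 cells after 5 h IL-6 exposure with compound.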

[5] = target: Glucocorticoid receptor (Homo sapiens) (UniProt P04150); test: GR-GFP Redistribution (AID 450;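 active = compounds whose dose series gives a full or clear partial fitted curve of increased nuclear translocation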; also: potency is read from the fitted curve at half-maximal effect); settings: U2OS GR-GFP nuclear translocation, laser cytometry, 2 h
[6] = target: Glucocorticoid receptor (Homo sapiens) (UniProt P04150); test: GR-EFC Redistribution (AID 451; calls by dose curve; also: potency is read from the fitted curve at half-maximal effect); settings: CHO-K1 GR-EFC translocation, beta-gal luminescence, 2 h
Method in brief: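 CHO-K1 cells stably expressing nuclear-localized β-gal enzyme acceptor and GR fused C-terminally to the enzyme donor fragment; ligand-driven nuclear translocation restores β-gal by complementation. Compounds titrated up to 46 uM final, 2 h at 37 °C; luminescence read.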

[7] = target: Mitogen-activated protein kinase 10 (Mus musculus) (UniProt Q61831); test: JNK3 AlphaScreen Assay (AID 530; active = well fitted curve in either direction with a large enough effect, not every such curve was filed as active;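 also: kinase came from lysate of stimulated human HepG2 cells; signal reports phosphorylation of biotinylated GST-cJun 1-79 at Ser73 with 10 µM ATP; % is scaled to controls: 0 for no effect and ±100 for the full control effect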); settings: JNK3 lysate, c-Jun phosphorylation; series mostly up to 57.1 µM
Method in brief: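 Phosphorylation of biotinylated GST-cJun(1-79) at Ser73 is measured by AlphaScreen proximity luminescence. Enzyme is JNK3 in HepG2 lysates activated with interleukin-1beta and tumor necrosis factor alpha; ATP is 10 uM final.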

[8] = target: 3',5'-cyclic-AMP phosphodiesterase 4B (Homo sapiens) (UniProt Q07343); test: qHTS Assay for Inhibitors of PDE-IV (AID 607; active = well fitted activation curve with a large enough effect in the main read-out, with a control signal flat, not every such curve was filed as active; also: % of control where 0% means no effect); settings: HEK293 ACTOne CNG channel cells, membrane potential fluorescence; series mostly up to 22.9 µM
Method in brief: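 HEK293 ACTOne cells with CNG channel (1000/well), endogenous PDE4; membrane potential dye, compounds up to 22.9 uM final. Fluorescence Ex 535/Em 590; RO 20-1724 (100 uM final) as reference.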

[9] = target: Cytochrome P450 3A4 (Homo sapiens) (UniProt P08684); test: qHTS Assay for Activators of Cytochrome P450 3A4 (AID 885); settings: recombinant CYP3A4, Luciferin-PPXE luminescence, 60 min; series mostly up to 57.1 µM; also: nearly all actives have a fitted effect of over 65% in size
Method in brief: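 Human CYP3A4 dealkylates Luciferin-PPXE to luciferin, which luciferase detection converts to light. Substrate was at its KM (25uM), buffer 200mM KPO4, reaction 60 min at RT.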

[10] = qHTS Assay for Lipid Storage Modulators (AID 1519; calls by dose curve); settings: Drosophila S3 cells, BODIPY lipid droplet/cell ratio, laser cytometry, cells loaded with oleic acid; for activity change, negative = inhibition: at 57.5 µM (top of the series)
Method in brief: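 Cells seeded at 5,000 per well were treated with compounds over a concentration series and loaded with oleic acid (400 uM, as added). Lipid droplet fluorescence (488 nm excitation, 500-530 nm channel) was read by laser-scanning cytometry and normalized to 20 uM Triacsin C.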

[11] = target: Dual specificity protein kinase CLK4 (Homo sapiens) (UniProt Q9HAZ1); test: qHTS Assay for Inhibitors of CDC-like Kinase 4 (Kinase-Glo Assay) (AID 1770); settings: recombinant Clk4, Kinase-Glo ATP depletion luminescence; series mostly up to 66.7 µM; also: nearly all actives have a fitted effect of over 65% in size; also: potency is read from the fitted curve at half-maximal effect
Method in brief: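 Readout: Kinase-Glo luminescence from ATP left after a 4.5 h room-temperature reaction of 25 nM Clk4 with 100 uM RS peptide and 1 uM ATP (final). Buffer: 25 mM Tris pH 7.5, 10 mM MgCl2.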

[12] = target: Dual specificity protein kinase CLK4 (Homo sapiens) (UniProt Q9HAZ1); test: qHTS Assay for Inhibitors of CDC-like Kinase 4 (ADP-Glo Assay) (AID 1771); settings: recombinant CLK4, ADP-Glo luminescence; series mostly up to 80 µM; also: nearly all actives have a fitted effect of over 70% in size; also: potency is read from the fitted curve at half-maximal effect
Method in brief: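 ADP production was read by ADP-Glo luminescence after residual ATP depletion, following 1 h room-temperature reaction of 25 nM Clk4, 1 uM ATP and 100 uM RS peptide with MgCl2, EGTA, DTT and Triton X-100.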

[13] = target: Dual specificity protein kinase CLK4 (Homo sapiens) (UniProt Q9HAZ1); test: qHTS Assay for Inhibitors of CDC-like Kinase 4 (ADP-FP Assay) (AID 1795); settings: Transcreener ADP fluorescence polarization; series mostly up to 50 µM; also: nearly all actives have a fitted effect of over 60% in size; also: potency is read from the fitted curve at half-maximal effect
Method in brief: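 FP readout: Orange Transcreener ADP2 tracer (4 nM) plus ADP antibody, read after 30 min at room temperature. Kinase step: 6.25 nM Clk4, 100 uM RS peptide, 1 uM ATP, pH 7.5, 1 h.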

[14] = target: Ubiquitin carboxyl-terminal hydrolase 1 (Homo sapiens) (UniProt O94782); test: Inhibitors of USP1/UAF1: Pilot qHTS (AID 504865); settings: purified USP1/UAF1, Ub-rhodamine cleavage fluorescence; series mostly up to 54.9 µM;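 also: rhodamine fluorescence freed from ubiquitin-rhodamine substrate followed over time; top concentration of the series differs between compounds; % is scaled to controls: 0 for no effect and ±100 for the full control effect; nearly all actives have a fitted effect of over 35% in size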
Method in brief: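 1nM USP1/UAF1 + cpd, 15 min RT; start w/ Ub-Rho 150nM final; kinetic FL 480/540 nm, 6 reads q60 s. Buffer 50mM HEPES pH 7.8, 0.5mM EDTA, 1mM TCEP, 0.01% Tween-20, 0.1 mg/ml BSA.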

[15] = AP1 Signaling Pathway (AID 357; active = well fitted curve in either direction with a large enough effect, not every such curve was filed as active;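 also: ME-180 reporter cells stimulated with EGF at its EC50 level; % is scaled to controls: 0 for no effect and ±100 for the full control effect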); settings: ME-180 AP-1-bla reporter, EGF-induced, beta-lactamase ratio, 5 h; at 7.69 µM (top of the series) unless noted
Method in brief: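 A ratiometric CCF4 readout (405 nm excitation; 460 and 530 nm emission) quantified AP-1-driven beta-lactamase in ME-180 cells after 5 h with compound and EC50 EGF; AC50 values were derived for activators and inhibitors.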

[16] = qHTS Assay for Identification of Small Molecule Agonists for Hypoxia Response Element Signaling Pathway (AID 914; active = well fitted activation curve with a large enough effect in the signal ratio, with a control signal flat, not every such curve was filed as active; the % refers to the signal ratio; also: % of control where 0% means no effect); settings: ME-180 (cervical carcinoma) HRE-bla reporter, beta-lactamase ratio, CoCl2, 17 h; activation: stronger effect = higher value
Method in brief: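 HRE-bla ME-180 cells, overnight plating in Opti-MEM with 0.5% dialyzed FBS; cpd titration + EC50 CoCl2, 17 h, 37 degrees Celsius; CCF4 2.5 h RT; 460/530 nm ratio; AC50.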

[17] = target: Cytochrome P450 3A4 (Homo sapiens) (UniProt P08684); test: qHTS Assay for Inhibitors and Substrates of Cytochrome P450 3A4 (AID 884); settings: recombinant CYP3A4, Luciferin-PPXE luminescence; series mostly up to 57.1 µM; also: potency is read from the fitted curve at half-maximal effect; nearly all actives have a fitted effect of over 50% in size
Method in brief: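 Luminescent readout of luciferin produced by CYP3A4 (20 nM) dealkylation of Luciferin-PPXE, 25 uM (its KM). NADPH-driven reaction ran 60 min at RT after 10 min compound preincubation; data scaled to 57 uM ketoconazole as 100% inhibition.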

[18] = measured here: cell count channel max response
[19] = measured here: lipid channel max response

Ubiquitin carboxyl-terminal hydrolase 1 (Homo sapiens), sequence (O94782 whole entry, looked up): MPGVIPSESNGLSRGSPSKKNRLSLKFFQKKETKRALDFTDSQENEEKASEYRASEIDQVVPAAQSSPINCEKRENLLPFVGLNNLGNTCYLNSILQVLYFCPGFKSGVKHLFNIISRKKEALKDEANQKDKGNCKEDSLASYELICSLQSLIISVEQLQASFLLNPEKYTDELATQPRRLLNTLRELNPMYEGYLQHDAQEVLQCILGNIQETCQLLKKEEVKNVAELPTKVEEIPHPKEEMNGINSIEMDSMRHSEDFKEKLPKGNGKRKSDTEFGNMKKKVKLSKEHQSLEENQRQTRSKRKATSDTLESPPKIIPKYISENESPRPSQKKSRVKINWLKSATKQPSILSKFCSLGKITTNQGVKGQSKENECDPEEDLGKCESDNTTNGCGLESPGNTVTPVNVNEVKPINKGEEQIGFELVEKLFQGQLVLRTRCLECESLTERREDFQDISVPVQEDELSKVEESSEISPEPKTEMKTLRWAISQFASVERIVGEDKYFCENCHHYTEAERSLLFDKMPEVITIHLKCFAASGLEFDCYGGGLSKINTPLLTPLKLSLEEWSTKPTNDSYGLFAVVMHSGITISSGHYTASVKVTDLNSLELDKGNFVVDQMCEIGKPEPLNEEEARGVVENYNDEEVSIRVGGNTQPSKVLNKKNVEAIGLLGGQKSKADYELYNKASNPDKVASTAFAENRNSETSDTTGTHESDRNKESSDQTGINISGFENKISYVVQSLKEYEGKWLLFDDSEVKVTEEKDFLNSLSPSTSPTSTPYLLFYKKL
3',5'-cyclic-AMP phosphodiesterase 4B (Homo sapiens), sequence (Q07343 whole entry, looked up): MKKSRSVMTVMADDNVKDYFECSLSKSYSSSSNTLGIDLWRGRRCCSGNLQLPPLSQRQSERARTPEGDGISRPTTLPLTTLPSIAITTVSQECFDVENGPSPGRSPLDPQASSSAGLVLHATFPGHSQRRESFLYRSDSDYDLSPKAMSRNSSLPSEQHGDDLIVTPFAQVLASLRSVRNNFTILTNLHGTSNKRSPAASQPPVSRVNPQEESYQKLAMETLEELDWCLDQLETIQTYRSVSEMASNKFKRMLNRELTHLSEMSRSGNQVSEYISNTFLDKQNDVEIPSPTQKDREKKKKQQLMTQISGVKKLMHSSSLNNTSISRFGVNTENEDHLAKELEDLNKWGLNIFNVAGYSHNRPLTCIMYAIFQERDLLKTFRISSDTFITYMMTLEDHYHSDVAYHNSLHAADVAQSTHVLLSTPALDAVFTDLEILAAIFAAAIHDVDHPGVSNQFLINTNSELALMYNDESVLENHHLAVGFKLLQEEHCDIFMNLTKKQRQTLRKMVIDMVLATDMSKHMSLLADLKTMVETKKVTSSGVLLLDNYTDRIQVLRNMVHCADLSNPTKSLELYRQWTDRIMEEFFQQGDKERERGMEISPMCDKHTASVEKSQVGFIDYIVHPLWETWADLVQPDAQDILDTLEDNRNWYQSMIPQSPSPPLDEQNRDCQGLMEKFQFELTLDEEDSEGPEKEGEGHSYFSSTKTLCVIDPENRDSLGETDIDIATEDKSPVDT
Cytochrome P450 3A4 (Homo sapiens), sequence (P08684 whole entry, looked up): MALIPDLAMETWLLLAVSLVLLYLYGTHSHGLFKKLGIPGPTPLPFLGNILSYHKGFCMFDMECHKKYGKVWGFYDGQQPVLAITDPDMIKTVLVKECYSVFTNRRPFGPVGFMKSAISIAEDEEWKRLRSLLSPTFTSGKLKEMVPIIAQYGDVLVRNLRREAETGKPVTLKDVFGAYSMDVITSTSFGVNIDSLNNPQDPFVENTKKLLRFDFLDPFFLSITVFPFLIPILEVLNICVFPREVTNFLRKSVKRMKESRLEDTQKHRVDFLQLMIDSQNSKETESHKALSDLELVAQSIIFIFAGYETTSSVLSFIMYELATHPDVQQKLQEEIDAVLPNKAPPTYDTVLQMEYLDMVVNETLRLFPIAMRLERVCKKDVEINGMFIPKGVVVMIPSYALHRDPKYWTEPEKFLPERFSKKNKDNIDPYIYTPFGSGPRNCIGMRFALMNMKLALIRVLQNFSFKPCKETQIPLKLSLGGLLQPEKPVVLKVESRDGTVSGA
Glucocorticoid receptor (Homo sapiens), sequence (P04150 whole entry, looked up, the tested form may be a part): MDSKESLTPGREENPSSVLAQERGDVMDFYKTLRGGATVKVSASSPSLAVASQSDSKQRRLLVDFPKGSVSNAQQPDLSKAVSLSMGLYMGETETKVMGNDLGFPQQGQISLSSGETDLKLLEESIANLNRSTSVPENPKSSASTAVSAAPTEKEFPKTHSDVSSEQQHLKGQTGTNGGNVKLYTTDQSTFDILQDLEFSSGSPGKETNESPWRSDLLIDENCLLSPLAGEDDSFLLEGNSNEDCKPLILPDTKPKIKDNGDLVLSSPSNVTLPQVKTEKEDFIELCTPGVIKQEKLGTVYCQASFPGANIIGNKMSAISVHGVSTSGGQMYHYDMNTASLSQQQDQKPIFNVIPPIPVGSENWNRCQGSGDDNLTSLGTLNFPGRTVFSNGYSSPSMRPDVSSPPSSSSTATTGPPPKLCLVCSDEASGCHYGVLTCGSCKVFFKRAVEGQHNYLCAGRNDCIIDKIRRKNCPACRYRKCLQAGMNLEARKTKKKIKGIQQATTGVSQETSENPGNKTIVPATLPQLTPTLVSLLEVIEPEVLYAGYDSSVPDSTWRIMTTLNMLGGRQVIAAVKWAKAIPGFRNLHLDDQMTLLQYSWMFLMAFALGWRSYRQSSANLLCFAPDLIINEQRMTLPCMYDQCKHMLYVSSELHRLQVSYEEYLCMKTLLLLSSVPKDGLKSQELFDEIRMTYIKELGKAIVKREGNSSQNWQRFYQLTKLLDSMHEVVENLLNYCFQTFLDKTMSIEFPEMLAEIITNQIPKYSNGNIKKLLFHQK
Lysosomal acid glucosylceramidase (Homo sapiens), sequence (P04062 whole entry, looked up): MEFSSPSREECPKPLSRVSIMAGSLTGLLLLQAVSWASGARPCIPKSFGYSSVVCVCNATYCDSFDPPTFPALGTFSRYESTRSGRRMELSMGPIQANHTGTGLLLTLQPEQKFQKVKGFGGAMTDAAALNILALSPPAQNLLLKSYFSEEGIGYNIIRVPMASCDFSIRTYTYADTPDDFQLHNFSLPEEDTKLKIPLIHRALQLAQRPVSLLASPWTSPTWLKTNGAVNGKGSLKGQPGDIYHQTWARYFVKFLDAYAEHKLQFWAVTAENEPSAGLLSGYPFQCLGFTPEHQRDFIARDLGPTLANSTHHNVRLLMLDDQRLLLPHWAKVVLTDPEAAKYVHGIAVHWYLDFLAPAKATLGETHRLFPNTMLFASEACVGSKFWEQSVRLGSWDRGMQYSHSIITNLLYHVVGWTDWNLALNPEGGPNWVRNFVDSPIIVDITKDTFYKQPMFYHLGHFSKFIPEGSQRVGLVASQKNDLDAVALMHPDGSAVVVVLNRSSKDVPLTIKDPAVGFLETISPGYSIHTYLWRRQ
Dual specificity protein kinase CLK4 (Homo sapiens), sequence (Q9HAZ1 whole entry, looked up): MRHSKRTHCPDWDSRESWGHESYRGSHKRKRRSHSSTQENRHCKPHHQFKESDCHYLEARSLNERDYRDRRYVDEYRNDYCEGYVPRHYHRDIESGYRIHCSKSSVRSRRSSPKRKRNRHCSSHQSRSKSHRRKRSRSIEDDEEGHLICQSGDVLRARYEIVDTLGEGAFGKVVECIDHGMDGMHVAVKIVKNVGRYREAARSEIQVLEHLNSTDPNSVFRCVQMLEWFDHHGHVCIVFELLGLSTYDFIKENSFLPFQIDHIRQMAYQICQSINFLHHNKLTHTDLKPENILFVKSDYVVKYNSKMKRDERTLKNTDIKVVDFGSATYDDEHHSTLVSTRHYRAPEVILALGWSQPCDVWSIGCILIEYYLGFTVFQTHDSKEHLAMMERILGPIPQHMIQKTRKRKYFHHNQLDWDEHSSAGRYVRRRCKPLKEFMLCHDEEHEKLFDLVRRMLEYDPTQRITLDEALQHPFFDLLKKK
Cytochrome P450 1A2 (Homo sapiens), sequence (P05177 whole entry, looked up): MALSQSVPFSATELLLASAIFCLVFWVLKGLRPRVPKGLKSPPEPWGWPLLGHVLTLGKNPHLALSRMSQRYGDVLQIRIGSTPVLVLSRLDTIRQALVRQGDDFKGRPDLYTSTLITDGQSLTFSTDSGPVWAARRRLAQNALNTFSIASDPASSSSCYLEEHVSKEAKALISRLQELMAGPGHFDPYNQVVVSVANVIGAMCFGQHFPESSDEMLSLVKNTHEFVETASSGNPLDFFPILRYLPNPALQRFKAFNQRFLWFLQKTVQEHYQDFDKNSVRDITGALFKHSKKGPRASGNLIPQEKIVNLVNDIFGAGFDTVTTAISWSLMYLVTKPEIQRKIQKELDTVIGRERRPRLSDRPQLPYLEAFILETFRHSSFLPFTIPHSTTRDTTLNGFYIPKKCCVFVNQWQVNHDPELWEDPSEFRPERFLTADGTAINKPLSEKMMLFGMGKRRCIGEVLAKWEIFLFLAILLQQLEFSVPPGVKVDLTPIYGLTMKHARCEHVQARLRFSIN

SMILES | Potency [1] | Potency [2] | activity change, negative = inhibition [3] | activity, negative = inhibition [4] | Potency [5] | Potency [6] | Potency [7] | Potency [8] | Potency [9] | activity change, negative = inhibition [10] | max response [10, 18] [%] | max response [10, 19] [%] | Potency [11] | Potency [12] | Potency [13] | Potency [14] | activity change, negative = inhibition [15] | activation [16] | Potency [17]
N#CCCn1c(=O)c(-c2ccc(F)cc2)nc2cnc(OCc3ccccc3)nc21 | > 11.4 µM (inactive) | 1.58 µM (active) | -4.49% (inactive) | -20.1% (inactive) | > 9.22 µM (inactive) | > 46 µM (inactive) | inactive | inactive | inactive | -1.54% (inactive) | 0.762 | -3.12 | inactive | inactive | inactive | inactive |  |  | 
COc1cccc(Cn2c(=O)c(-c3cc(F)cc(F)c3)nc3cnc(N4CCNCC4)nc32)c1 | > 11.4 µM (inactive) | inactive | 225% [activator] (active) |  | > 9.22 µM (inactive) | > 46 µM (inactive) |  | inactive | inactive | -13.2% (inactive) | -15.6 | -28.1 | inactive | inactive | inactive |  | 117% [activator] (active) |  | 
COc1cccc(-c2ccc3ncnc(NCCNC(C)=O)c3c2)c1 | > 11.4 µM (inactive) | 3.16 µM (active) | 21% (inactive) | 11% (inactive) | > 46 µM (inactive) | > 46 µM (inactive) | inactive | inactive | inactive | -2.84% (inactive) | -13.2 | -16.4 | 0.355 µM (active) | 0.447 µM (active) | 0.282 µM (active) | inactive | -19.2% (inactive) | 5.52% (inactive) | 
COc1cccc(Cn2c(=O)c(-c3ccc(F)cc3)nc3cnc(N4CCNCC4)nc32)c1 |  | 25.1 µM (active) |  |  | > 9.22 µM (inactive) | > 46 µM (inactive) |  | inactive | inactive | -5.11% (inactive) | 2.95 | 0.893 | inactive | inactive | inactive |  |  |  | 
CN1CCN(c2ncnc3ccc(-c4ccoc4)cc23)CC1 | > 11.4 µM (inactive) |  | -23.1% (inactive) | -0.925% (inactive) | > 46 µM (inactive) | > 46 µM (inactive) | inactive |  |  | 2.55% (inactive) | 12.5 | 2.82 | 0.631 µM (active) | 0.794 µM (active) | 0.447 µM (active) |  | -22.9% (inactive) |  | 
COc1cccc(Cn2c(=O)c(C)nc3cnc(N(C)C)nc32)c1 | > 11.4 µM (inactive) |  | 1.59% (inactive) | -11.2% (inactive) | > 9.22 µM (inactive) | > 46 µM (inactive) |  | inactive |  | -5.5% (inactive) | 19.8 | 12.4 | inactive | inactive | inactive | inactive | -23% (inactive) |  | 
O=c1c(-c2ccccc2)nc2cnc(Oc3cccc(Cl)c3)nc2n1C[C@H]1CCCO1 | > 11.4 µM (inactive) |  | -8.22% (inactive) | -8.43% (inactive) | > 9.22 µM (inactive) | > 46 µM (inactive) | inactive |  |  | -16.5% (inactive) | 18.2 | -2.39 | inactive | inactive | inactive | inactive |  |  | 
CN1CCN(c2ncncc2-c2ccoc2)CC1 | > 11.4 µM (inactive) |  | -13% (inactive) | -4.34% (inactive) | > 46 µM (inactive) | > 46 µM (inactive) | inactive | inactive | inactive | 5.79% (inactive) | 23.7 | 30.3 | inactive | inactive | inactive | inactive | -0.0355% (inactive) |  | 7.94 µM (active)
CC(=O)NCCNc1ncnc2ccc(-c3ccccc3C)cc12 | > 11.4 µM (inactive) | 0.631 µM (active) | -4.6% (inactive) | -8.49% (inactive) | > 46 µM (inactive) | > 46 µM (inactive) | inactive |  |  | 3.95% (inactive) | 28.7 | 28.3 | 15.8 µM (active) | 12.6 µM (active) |  | inactive | 28% (inactive) |  | 
Cc1nc2cnc(N3CCN(C)CC3)nc2n(C[C@H]2CCCO2)c1=O | > 11.4 µM (inactive) |  | -3.95% (inactive) | -13% (inactive) | > 9.22 µM (inactive) | > 46 µM (inactive) | inactive |  |  | 2.98% (inactive) | 2.4 | 4.31 |  | inactive | inactive | inactive | -19.6% (inactive) |  | 
CN1CCN(c2ncc3nc(-c4cccc(C#N)c4)c(=O)n(C)c3n2)CC1 | > 11.4 µM (inactive) | 12.6 µM (active) | 13.1% (inactive) | -0.0628% (inactive) | > 9.22 µM (inactive) | > 46 µM (inactive) | inactive | inactive |  | 1.68% (inactive) | 0.187 | 0.284 | inactive |  | inactive | inactive | 0.861% (inactive) |  | 
COc1ccc(CNc2ncnc3ccc(-c4ccc(C(=O)N(C)C)cc4)cc23)c(OC)c1 | > 11.4 µM (inactive) |  | 28.3% (inactive) | -9.48% (inactive) | > 46 µM (inactive) | > 46 µM (inactive) | inactive |  | inactive | 1.13% (inactive) | 11.2 | 9.92 | inactive |  | inactive | inactive | -13.6% (inactive) |  | 2.51 µM (active)
